Measurements published in PubChem BioAssay AID493248 (Broad Institute, 2011).
Screen size: about 2,300 compounds; about 1,400 (61%) were called active. Another 7% or so got no clear call; they are omitted. No rule for the calls is given here. So high a share suggests a set chosen from earlier hits. The list is a sample of the results. Entries with a potency or affinity are not part of this list.

Target: FAD-linked sulfhydryl oxidase ALR (Homo sapiens) (UniProt P55789)
Assay: inhibitors of human ALR sulfhydryl oxidase, dose response, biochemical, H2O2 detection, luminescence, cherry-pick (AID 493248)
Settings: purified ALR, DTT oxidation, H2O2 HRP-luminol luminescence; at 10 µM (top of the series)

Sequence of FAD-linked sulfhydryl oxidase ALR (Homo sapiens) (P55789 whole entry, looked up): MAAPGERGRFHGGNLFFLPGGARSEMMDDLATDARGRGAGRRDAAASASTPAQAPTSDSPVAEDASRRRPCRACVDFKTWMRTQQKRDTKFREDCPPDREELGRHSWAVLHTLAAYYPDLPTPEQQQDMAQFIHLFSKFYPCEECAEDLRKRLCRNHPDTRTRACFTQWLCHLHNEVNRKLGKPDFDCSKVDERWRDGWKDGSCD

Row | SMILES | activity change, negative = inhibition
1 | Cn1nnnc1SCc1ccc(C(=O)Nc2nccs2)cc1 | -48.1%
2 | O=C1NCCCc2c1oc1ccc(O)cc21 | 36.1%
3 | Nc1nn2cc(-c3ccccc3)nc2c2ccccc12 | -12.4%
4 | COC(=O)CNS(=O)(=O)c1ccc(Cc2ccc(S(=O)(=O)NCC(=O)OC)cc2)cc1 | 3.52%
5 | CCCc1cc(=O)[nH]c(Nc2ccc(O)cc2)n1 | -100%
6 | Cn1cccc1C(=O)OCc1csc(-c2ccccc2)n1 | 0.233%
7 | O=C(c1ccc(Cl)s1)N1CCN(c2ccccc2)CC1 | -20%
8 | O=C(c1cc(C2CC2)on1)N1CCN(c2ccccc2)CC1 | -8.71%
9 | Cc1cc(C(=O)CC#N)c(C)n1CC(F)(F)F | -17.1%
10 | COc1cccc(/C=N/NC(=O)CNC(=O)c2cccnc2)c1O | -19%
11 | CCN1CCSc2ccc(C(=O)NCc3cccc(F)c3)cc21 | 16%
12 | CCCC(C(=O)O)n1c(O)c(C=C2N=c3ccccc3=N2)sc1=S (centres undefined) | -50.1%
13 | O=C(c1ccco1)n1nc(-c2ccccc2)nc1NCc1ccco1 | -41.9%
14 | O=[N+]([O-])c1cc2c(cc1/C=N/n1c(-c3ccccc3)n[nH]c1=S)OCO2 | -34.5%
15 | CC(C)c1cc(C(=O)N/N=C/c2ccco2)n[nH]1 | 21.6%
16 | CC(=C\c1ccccc1)/C=C1/SC(=O)N(CCCC(=O)Nc2ccc(C(=O)O)cc2)C1=O | 1.78%
17 | S=c1[nH]nc(Cc2ccccc2)n1-c1ccccc1 | -7.81%
18 | CC(=O)Oc1ccc(Nc2ccccc2)cc1 | -1.83%
19 | COc1ccc2oc3cc(C)[n+]([O-])c(-c4ccc(C)cc4)c3c2c1 | -57.4%
20 | O=C(O)CC/C(=C\c1ccccc1[N+](=O)[O-])c1nc2ccccc2s1 | -55.4%
21 | COc1ccc(-c2noc(CN3CCN(c4ccccc4F)CC3)n2)cc1OC | -0.443%
22 | C(=N\Nc1ncnc2ccccc12)/c1ccccc1 | -47.4%
23 | COc1cc(/C=C2\SC(=S)N(NC(=O)c3ccc(O)cc3)C2=O)ccc1O | -100%
24 | O=C(O)CCCN1C(=O)/C(=C\c2ccc(-c3nc4ccccc4s3)o2)SC1=S | -22.6%
25 | COc1ccc(OC)c(NC(=O)CN(c2ccc(C(C)C)cc2)S(=O)(=O)c2c(C)noc2C)c1 | 28.2%

Row | SMILES | activity change, negative = inhibition
26 | COc1cc(NC(=O)NCCN2CCN(c3ccccc3)CC2)cc(OC)c1OC | -25.8%
27 | COc1ccc(C(=O)N/N=C(/C)c2ccc(N3CCCCC3)cc2)cc1 | -0.469%
28 | COc1c(C)cccc1C(=O)Nc1ccc(CN2CCCCC2)cc1 | 7.1%
29 | COc1ccc(NC(=O)c2cccnc2N2CCCC2)cc1 | 19.3%
30 | CCCN1C(=O)c2ccc(C(=O)Nc3ccccc3C(=O)O)cc2C1=O | -23.6%
31 | O=C(Nc1cc([N+](=O)[O-])ccc1O)c1ccc2c(c1)C(=O)N(Cc1ccco1)C2=O | -17.4%
32 | COc1ccc(C)cc1NCc1ccc(OC)c(C)c1OC | -55.4%
33 | Cc1ccc(N2CC(=O)N(NC(=O)CN3CCN(c4ccccc4)CC3)CC2=O)cc1 | -47.4%
34 | COc1ccc(C(=O)N/N=C/C2CC=CCC2)cc1OC (centres undefined) | -39.6%
35 | CN1C(=O)C2C(c3ccc(N(C)C)cc3)=NN(Cc3ccccc3)C2C1=O (centres undefined) | -0.925%
36 | Fc1ccc(-n2c(-c3ccc4c(c3)OCO4)n[nH]c2=S)cc1Cl | -56.2%
37 | Cc1nc2cc(N)ccc2n1-c1ccccc1 | 367%
38 | CC1=Nc2ccccc2N=C(N)C1c1ccccc1 (centres undefined) | -61.3%
39 | Cc1cc(C(=O)NNc2ccc(F)cc2F)no1 | 5.89%
40 | COc1cc(C(=S)N(C)C)ccc1O | -5.3%
41 | Oc1ccc(/C=N/N=C/c2ccc(O)cc2)cc1 | 256%
42 | O=Cc1ccc(O)c(O)c1 | -17.2%
43 | Oc1ccc(N=Cc2ccc(O)c(O)c2)cc1 | 102%
44 | CC(C)CNC(=O)C(=O)N/N=C/c1cccs1 | -15.3%
45 | CCn1c(O)c(/C=N/n2cnnc2)sc1=S | -33%
46 | Cc1cccc(NCCNc2cccc(C)c2)c1 | -44.1%
47 | C/C(=N\NC(=O)CCCNc1ccc(C)cc1)c1ccccn1 | 419%
48 | Cc1cccc(N/N=C/c2ccncc2)c1 | -105%
49 | CC(C)C(=O)c1ccc(O)c(O)c1 | -24.1%
50 | Cc1cccc(Nc2nc(N)nc(CCl)n2)c1C | -38.4%

Row | SMILES | activity change, negative = inhibition
51 | CN(C)CCC(=O)N1c2ccccc2Sc2ccc(C(F)(F)F)cc21 | -13.8%
52 | CCNc1nc(OC)nc(N(OC)S(=O)(=O)c2ccc(C)cc2)n1 | -55.8%
53 | O=S(=O)(Cc1ccccc1)N(O)c1ccccc1 | -38.7%
54 | CCCN1C(=O)c2cc(C(=O)NC3CCCCCC3)ccc2C1O (centres undefined) | -16.6%
55 | CC(C)(O)C#Cc1ccc(C(=O)NC2CCCCC2)s1 | -45.6%
56 | Cc1ccc(NC(=O)CCC(=O)N/N=C/c2ccc(O)cc2)cc1 | -2.67%
57 | Nc1c(Cl)ncnc1N/N=C/c1cccc(O)c1 | -7.72%
58 | O=C(CCn1cnc2ccccc21)N/N=C/c1ccc(O)cc1 | -88.9%
59 | O/N=C/c1cccn1-c1ccc(O)cc1 | -99.2%
60 | O=C(C[n+]1ccccc1)N/N=C/c1ccc(O)cc1 | -108%
61 | O=c1oc2ccccc2n1CSC1=NCCS1 | -21.8%
62 | O=[n+]1cc(-c2cc3ccccc3o2)n([O-])c2c1CCCC2 | -33.9%
63 | Cc1cc(Nc2ccccc2)n(CCC#N)n1 | -16.4%
64 | CC(C)NC(=O)c1ccccc1S(=O)c1ccccc1C#N (centres undefined) | -2.78%
65 | CN(C)c1ccc(/C(=N\O)C(F)(F)F)cc1 | -20%
66 | Cc1ccc(Nc2c(F)c(F)c(F)c(F)c2C(=O)O)c(C)c1 | -51.9%
67 | O=C(O)c1ccccc1Nc1ccccc1 | -21%
68 | Cc1ccc(O)c(-c2cc(C(F)(F)C(F)F)[nH]n2)c1 | 3.95%
69 | COc1ccc([N+](=O)[O-])cc1NC1CCCCC1 | -14.6%
70 | COc1ccc(CCC(=O)N2CCCC(Nc3ccc(OC)cc3)C2)cc1 (centres undefined) | 9.94%
71 | Cc1ccc2[nH]cc(CCNC(=O)c3cccnc3)c2c1 | -59.6%
72 | Cn1c(=O)c2c(-c3ccccc3)n(-n3cnnc3)cc2n(C)c1=O | -14.5%
73 | C=CCN1CCc2cc(O)c(O)cc2C(c2ccccc2)C1 (centres undefined) | -91.4%
74 | Cc1cccc(C2CN(C)CCc3c2cc(O)c(O)c3Cl)c1 (centres undefined) | -100%
75 | Cn1c(=O)[nH]c(=O)c2c1[nH]c(=S)n2Cc1ccc(Cl)cc1 | -38.6%

Row | SMILES | activity change, negative = inhibition
76 | CCCCCn1c(Br)nc2c1c(=O)n(CC(N)=O)c(=O)n2C | -20.4%
77 | CCN1CCN(Cc2nc3c(c(=O)n(C)c(=O)n3C)n2CC(=O)c2ccccc2)CC1 | 13.8%
78 | N#C/C(N=Nc1ccccc1O)=N\Nc1ccccc1O | 22.3%
79 | CC(C)(C)Nc1c(-c2cccs2)nc2ccccn12 | -39.4%
80 | Nc1ccc2sc(N)nc2c1 | 299%
81 | Cc1cc(NC(=O)c2sc(Nc3ccc(F)cc3)nc2N)no1 | -41.5%
82 | O=C(c1ccccn1)N1CCCC(N2CCN(c3ccc(F)cc3)CC2)C1 (centres undefined) | -82.4%
83 | CC(C)N(c1nnc(N)s1)C(C)C | -37.4%
84 | COc1ccc(C(N)CCc2ccco2)cc1 (centres undefined) | 0.936%
85 | CC(C)NC(=O)Nc1cccs1 | -47.1%
86 | Cc1ccc(NC(=O)Nc2cccs2)nc1 | -2.58%
87 | O=C(Nc1cccs1)Nc1c(F)cc(F)cc1Br | -42.8%
88 | Oc1ccc(NCc2cccs2)cc1 | 41.7%
89 | Cc1ccc(N2CCN(CCCN3C(=O)C4CCCN4C3=O)CC2)cc1 (centres undefined) | -22.5%
90 | O=C(C1CCCC1)N1CCCC(Nc2ccc(F)cc2)C1 (centres undefined) | -72.7%
91 | COc1ccc(NC2CCCN(C(=O)c3oc(C)cc3C)C2)cc1OC (centres undefined) | 75.6%
92 | CCCCNC(=O)c1onc(CCl)c1C(=O)OC | -46.6%
93 | C=CCNC(=O)c1onc(CSc2ccc(C)c(C)c2)c1C(=O)O | 10.6%
94 | Cc1cc2c(N3CCCCC3C)ncnc2s1 (centres undefined) | -5.25%
95 | Cc1ccc(NC(=O)C2CCN(S(=O)(=O)c3cccc4cccnc34)CC2)nc1 | -47.3%
96 | CC(c1ccc(F)cc1)n1c(-c2cccs2)n[nH]c1=S (centres undefined) | -12.6%
97 | Cc1cccc(-n2c(C)n[nH]c2=S)c1C | -35.3%
98 | CCn1c(-c2cc(Cl)ccc2OC)n[nH]c1=S | -40.3%
99 | Cc1n[nH]c(=S)n1-c1ccc(Cl)cc1 | -91.4%
100 | CC(NS(=O)(=O)c1ccccc1)c1n[nH]c(=S)n1-c1ccccc1 (centres undefined) | -28.7%

Row | SMILES | activity change, negative = inhibition
101 | Oc1c(Br)cc(Br)c(/C=N/n2c(-c3ccccc3)n[nH]c2=S)c1Br | -75.2%
102 | CCn1c(N)[n+](CC(=O)Nc2ccc(SC(F)F)cc2)c2ccccc21 | 17.1%
103 | Cc1cc(NCc2ccccn2)nc2ccccc12 | 16.8%
104 | Cc1nn(CC2CCCCC2)c(N)c1-c1ccccc1 | -21.2%
105 | CN(CC(=O)NCc1ccco1)S(=O)(=O)c1ccc2c(c1)n(C)c(=O)c(=O)n2C | -5.75%
106 | Cc1ccc(S(=O)(=O)NNC(=O)c2ccc(O)cc2)cc1 | -54.2%
107 | Cc1cc(C)nc(Sc2c(C)nn(-c3ccccc3)c2C)n1 | -4.01%
108 | Cc1ccc([N+](=O)[O-])cc1S(=O)(=O)Nc1ccc(O)c(Sc2ncn[nH]2)c1 | -101%
109 | Cc1cccc(NC(=O)C2CCN(S(=O)(=O)c3cccc4cccnc34)CC2)c1 | -19.2%
110 | COc1ccc(N=C(N(C)C)P(=O)(N(C)C)N(C)C)cc1 | -0.552%
111 | CN(C)/N=C/c1ccc(OC(=O)c2cccc([N+](=O)[O-])c2)cc1 | -3.63%
112 | Nc1ccc2c(c1)-c1ccccc1S(=O)(=O)N2 | -105%
113 | Cn1nc(-c2ccc(Cl)cc2)c2cc(C(=O)NC3CC3)sc21 | -2.11%
114 | CCN1CCN(C(=O)c2cc3c(-c4ccc(Cl)cc4)nn(C)c3s2)CC1 | -4.97%
115 | COc1cccc(-c2nc(CCl)cs2)c1 | 22.5%
116 | Fc1ccc2c(c1)/C(=N/Nc1ccccn1)CCS2 | -12.8%
117 | COc1ccc(-c2cc(-c3n[nH]c(=S)n3-c3cc(OC)ccc3OC)[nH]n2)cc1 | 46.9%
118 | O=C(CN1C(=O)S/C(=C\C=C\c2ccccc2)C1=O)Nc1ccc(C(=O)O)cc1 | -22.9%
119 | O=c1c2c(nc3n1CCCCC3)sc1c(O)cccc12 | -92.9%
120 | COc1ccc2c(/C=N/NS(=O)(=O)c3ccc(C)cc3)c[nH]c2c1 | -4.96%
121 | COc1cc(/C=N/Nc2cc(C)nc(N)n2)ccc1O | -108%
122 | COc1ccccc1NS(=O)(=O)c1cc([N+](=O)[O-])ccc1N/N=C/c1c[nH]c2ccccc12 | 0.734%
123 | COc1ccc(/C=N/Nc2ccc([N+](=O)[O-])cc2)cc1O | -70%
124 | Oc1ccc(/C=N/NC2=NCCCCC2)cc1 | -110%
